Holding throughout (assay): yeast three-hybrid, YBZ-1, SC-Leu-His + 0.5 mM 3-AT, 4 days
Settings in all cases: tags: N-Gal4 AD-HA kept; label: inside an RPR1-promoter hybrid RNA with tandem MS2 sites; ssRNA

The target of assay [1] is PUM1 PUF domain R3-THE (Homo sapiens, UniProt Q14671 828-1176, C935T;R936H;Q939E). The method in brief: (§1)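 The interaction score is the logarithmic change in variant frequency from input to selection. It uses log2, with a pseudocount of 1 for absent variants, and frequencies came from PCR-amplified, Illumina-sequenced repeat regions. The libraries were Pumilio-1 PUF domains randomized at the three base-contacting residues per repeat, co-expressed with matching RNA elements in strain YBZ-1 (LexA–MS2 coat fusion, HIS3 reporter). Plating lasted four days on SC-Leu (input) or SC-Leu-His + 0.5 mM 3-AT (selection).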

Assay [2] deals with T1, PUM1 PUF domain R6-GWI (Homo sapiens, UniProt Q14671 828-1176, N1043G;Y1044W;Q1047I).
T1 sequence: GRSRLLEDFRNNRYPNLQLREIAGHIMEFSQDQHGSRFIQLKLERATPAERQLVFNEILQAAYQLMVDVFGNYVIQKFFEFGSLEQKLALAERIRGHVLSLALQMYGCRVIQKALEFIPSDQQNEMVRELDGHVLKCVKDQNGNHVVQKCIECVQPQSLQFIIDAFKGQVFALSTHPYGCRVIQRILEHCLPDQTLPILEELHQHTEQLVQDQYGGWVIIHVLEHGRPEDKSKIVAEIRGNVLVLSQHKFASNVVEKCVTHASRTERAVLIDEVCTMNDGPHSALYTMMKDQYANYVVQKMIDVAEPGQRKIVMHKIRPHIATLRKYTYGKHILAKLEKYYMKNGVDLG
The method in brief: as §1

Assay [3] has as its target PUM1 PUF domain R4-CRA (Homo sapiens, UniProt Q14671 828-1176, N971C;H972R;Q975A). The method in brief:
as §1

The target in assay [4] is T2, PUM1 PUF domain R6-SRD (Homo sapiens, UniProt Q14671 828-1176, N1043S;Y1044R;Q1047D).
T2 sequence: T1 sequence with G216S, W217R, I220D
A digest of the protocol:
as §1

Assay [5] deals with PUM1 PUF domain R7-RNR (Homo sapiens, UniProt Q14671 828-1176, S1079R;E1083R). A digest of the protocol: as §1
Assay [6] deals with PUM1 PUF domain R5-CNH (Homo sapiens, UniProt Q14671 828-1176, R1008N;Q1011H). The method in brief: as §1
Assay [7] concerns the target PUM1 PUF domain R5-RAT (Homo sapiens, UniProt Q14671 828-1176, C1007R;R1008A;Q1011T). The method in brief: as §1
Assay [8] addresses PUM1 PUF domain R8-KFL (Homo sapiens, UniProt Q14671 828-1176, N1122K;Y1123F;Q1126L). A digest of the protocol: as §1
The target in assay [9] is PUM1 PUF domain R4-DHA (Homo sapiens, UniProt Q14671 828-1176, N971D;Q975A). A digest of the protocol: as §1
Assay [10] addresses PUM1 PUF domain R4-LHH (Homo sapiens, UniProt Q14671 828-1176, N971L;Q975H). A digest of the protocol:
as §1

Positions count from the first letter of the chain named.

As to “GGCUAGAACUAGUGGAUCCCCCGGCGCCCGGCGGCUCGAGCCCGGGUAAGUGUAAAUAGUCUGCAUGCCGCCGGGCGCCAUGCCUGCAGGUCGACUCUAGAAAACAUG”, the results for the binding signal in assay [1], in [2] and in [3] were 2.11 log2 enrichment (interaction score), 2.34 log2 enrichment (interaction score) and 3.82 log2 enrichment (interaction score), respectively.

As to “GGCUAGAACUAGUGGAUCCCCCGGCGCCCGGCGGCUCGAGCCCGGGUAAGUGGAAAUAGUCUGCAUGCCGCCGGGCGCCAUGCCUGCAGGUCGACUCUAGAAAACAUG”, the binding signal in assay [4] was 4.81 log2 enrichment (interaction score).

As for “GGCUAGAACUAGUGGAUCCCCCGGCGCCCGGCGGCUCGAGCCCGGGUAAGUCUAAAUAGUCUGCAUGCCGCCGGGCGCCAUGCCUGCAGGUCGACUCUAGAAAACAUG”, the binding signal in assay [5] is 4.72 log2 enrichment (interaction score).

As to “GGCUAGAACUAGUGGAUCCCCCGGCGCCCGGCGGCUCGAGCCCGGGUAAGUUUAAAUAGUCUGCAUGCCGCCGGGCGCCAUGCCUGCAGGUCGACUCUAGAAAACAUG”, in assay [5], the binding signal was 5.92 log2 enrichment (interaction score).

In the case of “GGCUAGAACUAGUGGAUCCCCCGGCGCCCGGCGGCUCGAGCCCGGGUAAGUGUUAAUAGUCUGCAUGCCGCCGGGCGCCAUGCCUGCAGGUCGACUCUAGAAAACAUG”, the binding signal in assay [6] was 2.78 log2 enrichment (interaction score); in [7], 1.36 log2 enrichment (interaction score).

Regarding “GGCUAGAACUAGUGGAUCCCCCGGCGCCCGGCGGCUCGAGCCCGGGUAAGCGUAAAUAGUCUGCAUGCCGCCGGGCGCCAUGCCUGCAGGUCGACUCUAGAAAACAUG”, in assay [8], the binding signal was 4.76 log2 enrichment (interaction score).

As to “GGCUAGAACUAGUGGAUCCCCCGGCGCCCGGCGGCUCGAGCCCGGGUAAGUGUCAAUAGUCUGCAUGCCGCCGGGCGCCAUGCCUGCAGGUCGACUCUAGAAAACAUG”, the binding signal in assay [7] is 3.06 log2 enrichment (interaction score).

Turning to “GGCUAGAACUAGUGGAUCCCCCGGCGCCCGGCGGCUCGAGCCCGGGUAAGUGUACAUAGUCUGCAUGCCGCCGGGCGCCAUGCCUGCAGGUCGACUCUAGAAAACAUG”, in assay [9], the binding signal was 5.96 log2 enrichment (interaction score).

Consider “GGCUAGAACUAGUGGAUCCCCCGGCGCCCGGCGGCUCGAGCCCGGGUAAGUGUAUAUAGUCUGCAUGCCGCCGGGCGCCAUGCCUGCAGGUCGACUCUAGAAAACAUG”, for which the binding signal in assay [10] is 4.06 log2 enrichment (interaction score).

These data come from publication PMC8384837, “Expanding the binding specificity for RNA recognition by a PUF domain”.
